Assay outcomes (PubChem BioAssay)
RAM network inh: inhibitors of the yeast RAM network | S. cerevisiae dse1pr::URA3 reporter, 5-FOA growth OD615, 2 d; analog-sensitive cbk1-as2 kinase mutant strain | inhibition, % at 50 µM | hit rate 1.8% among 190,000 | AID 868;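 active means inhibition above a set limit, 3 SD over mean compound inhibition, cut at about 8.4% in these data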;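 further: 0% = DMSO-only wells with no growth and 100% = 10 µM 1-NA-PP1 full growth; inhibition rescues growth on 5-FOA so higher OD means more RAM inhibition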
WT yeast gro inh: growth inhibition of WT yeast, mitochondrial fusion screen | mitochondrial fusion phenotypic screen, WT strain | inhibition, % at 10 µM | hit rate 2.1% among 190,000; in the data active means inhibition above about 58%; tested in S. cerevisiae
Lmaj promast: inhibitors of Leishmania major promastigote growth. Leishmania major promastigotes, resazurin fluorescence viability. inhibition, % at 10 µM. hit rate 9% among 200,000; in the data active means inhibition above about 50%;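 further: promastigotes grown with compound for 44 hours at 28 °C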
CHOP inh: inhibitors of CHOP induction in ER stress response; CHO-K1 CHOP-promoter luciferase, tunicamycin-induced, 15-18 h; inhibition, % at 10 µM; hit rate 3.8% among 220,000;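 active means compounds that reduced the stress-induced luciferase reporter signal by more than about 70% of percent inhibition, limit read from the data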;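 further: 0% = tunicamycin plus vehicle and 100% = wells without tunicamycin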
Active calls of the source: *; / = no result given. Hits are enriched below; roughly 13% of the tested compounds scored in any of these assays.

SMILES | RAM network inh | WT yeast gro inh | Lmaj promast | CHOP inh
Cc1cc(Cl)cc(C)c1OCC(=O)O | -0.3 | 2.1 | / | -1.1
CC1CC(C)CN(Cc2nc(N)nc(Nc3ccccc3)n2)C1 (stereo unspecified) | 1.6 | 2.6 | 9.8 | -18.0
Cc1ccc(C)c2[nH]c(=O)c(C(c3nnnn3Cc3ccco3)N3CCc4ccccc4C3)cc12 (stereo unspecified) | 0.7 | 13.5 | 93.7* | 8.2
CCOC(=O)c1c(C)[nH]c(C(=O)OCC(=O)Nc2cc(Cl)ccc2OC)c1C | 1.6 | 85.4* | 2.8 | 77.7*
CNc1ccccc1C(C)(C)c1cc(-c2cccc(OC)c2)no1 | 4.1 | 62.8* | 11.7 | 47.8
CCOc1ccc(-n2c(-c3ccc(Br)cc3)c[n+]3c2CCCCC3)cc1 | 1.7 | 23.3 | 100.5* | 0.8
COCCNC(=O)C(=O)NCCN1CCNCC1 | -0.1 | 3.9 | -2.5 | -9.6
CCc1ccc(OCCCOc2ccc(C=O)cc2)cc1 | 2.0 | 3.9 | -0.7 | 72.5*
COC(=O)N1CCN(c2ccc(OC)cc2)CC1 | -0.8 | -7.6 | -6.0 | -8.6
Cc1ccc(-c2cc(C(=O)N/N=C/c3c[nH]c4ccccc34)[nH]n2)cc1 | 0.8 | -1.8 | 28.1 | 0.4
Cc1cc(C)c(S(=O)(=O)Nc2ccc(-c3cn4ccccc4n3)cc2)c(C)c1 | 2.5 | 22.1 | 60.8* | 38.7
CC1CCN(C(c2cccs2)c2nnnn2Cc2ccccc2)CC1 (stereo unspecified) | 2.9 | 13.5 | 28.9 | 32.6
O=C(CN1N=C(c2ccccc2)CCC1=O)NCc1ccco1 | 0.5 | -12.2 | -5.9 | -0.4
C=CCn1c(SCc2nc3ccccc3c(=O)[nH]2)nc2scc(C3CC3)c2c1=O | / | / | / | -4.1
Cc1cc(O)c(-c2cc(C(=O)Nc3ccc(S(=O)(=O)N4CCOCC4)cc3)[nH]n2)cc1C | 2.2 | 20.2 | 48.0 | 87.3*
COc1ccccc1/C=C/C(=O)OCC(=O)Nc1c(F)cccc1F | 3.0 | 10.5 | -8.4 | 28.4
CC1=C(C(=O)Nc2ccc(C)cc2C)C(c2ccc(C)o2)NC(=S)N1 (stereo unspecified) | 4.9 | -13.3 | 38.1 | 10.9
Cc1cc(C)nc(N(C#N)Cc2cccc(Cl)c2)n1 | 0.9 | -0.1 | 1.7 | 5.4
Cc1nn(-c2ccccc2)c(N)c1C(c1ccc(C(C)C)cc1)c1c(C)nn(-c2ccccc2)c1N | 4.2 | 41.8 | 29.2 | 84.8*
CCOc1ccc(N(CC(=O)Nc2ccccc2C)S(=O)(=O)c2c(C)noc2C)cc1 | 1.4 | 4.2 | 38.3 | /
COc1ccc(C2SCC(=O)N2CCc2ccc(OC)c(OC)c2)cc1 (stereo unspecified) | 0.5 | 25.6 | -3.2 | 27.7
O=S(=O)(c1ccc(F)cc1)N(CCO)CC(O)Cn1c2ccccc2c2ccccc21 (stereo unspecified) | 8.7* | 26.6 | 25.3 | 72.6*
CC1=C/C(=N\NC(=S)NCCc2ccccc2)CC(C)(C)C1 | 6.0 | 70.2* | 9.4 | -30.3
CCC(Oc1ccccc1)C(=O)Nc1ccsc1C(=O)OC (stereo unspecified) | 0.5 | 37.4 | 73.7* | 14.4
C/C(=N\O)c1ccc2c3c([nH]c2c1)CCCC3 | 0.3 | 73.8* | 9.7 | /
SMILES | RAM network inh | WT yeast gro inh | Lmaj promast | CHOP inh
CCc1ccc(/C=C2\Oc3cc(OC(=O)N4CCOCC4)ccc3C2=O)cc1 | 4.8 | 21.5 | 93.0* | 25.4
Cc1ccc(/C(N)=N/OC(=O)c2ccc3c(c2)OCO3)cc1 | 0.7 | -4.7 | 51.4* | 16.6
COC(=O)N/N=C/c1cn(Cc2ccc(Cl)cc2Cl)c2ccccc12 | 4.2 | -0.3 | 11.3 | 80.5*
O=C(Cn1ncc2c1-c1ccccc1OC2)Nc1ccc(S(=O)(=O)N2CCCCC2)cc1 | 4.8 | 8.7 | 32.0 | 86.4*
CCOC(=O)C(C(=O)Nc1cccc(C)n1)C1CCCCC1 (stereo unspecified) | 1.3 | -0.9 | 4.0 | 18.5
Cn1c(=O)c2c(nc(CN3CCc4ccccc4C3)n2CCc2ccccc2)n(C)c1=O | / | / | 30.0 | /
Cc1c(-c2cccc(NC(=O)c3ccco3)c2)nc2ncccn12 | 0.1 | 0.2 | 100.0* | -22.7
Fc1nc(F)c(F)c(NCCCNc2c(F)c(F)nc(F)c2F)c1F | 3.1 | 72.5* | 10.7 | 87.6*
CC(C1CC1)N(Cc1ccccc1)C(=S)Nc1ccccc1Cl (stereo unspecified) | 8.6* | 56.4 | 24.1 | 51.2
S=C(Nc1ccccc1)N(Cc1ccccc1)Cc1ccncc1 | -1.5 | 5.3 | 11.8 | -9.9
CCOC(=O)c1c(NC(=O)CCN2CCOCC2)sc(C)c1-c1ccccc1 | 0.3 | 35.6 | 52.1* | 46.6
CCOc1ccccc1/C=N/NC(=O)CSc1n[nH]c(=O)[nH]c1=O | 0.5 | -7.7 | -1.1 | 9.2
O=C(CN(C(=O)Cn1nnc(-c2cccs2)n1)c1ccc2c(c1)OCCO2)NCc1ccccc1 | 3.3 | 0.6 | 95.3* | 10.8
CCCc1[nH]n(-c2ccc([N+](=O)[O-])cc2)c(=O)c1C(C)=NCc1ccncc1 | / | / | / | 7.2
CCC(=O)Nc1nnc(SCC(=O)c2ccc3c(c2)Cc2ccccc2-3)s1 | 6.0 | -12.0 | -6.1 | 33.4
COc1ccc(C(=O)OC(C(=O)c2ccccc2)c2ccccc2)cc1 (stereo unspecified) | 5.7 | 7.7 | 23.8 | 72.3*
CC/C(=N/Nc1cccc(Cl)c1)c1cnnc(SC)n1 | 9.0* | 0.2 | 26.4 | -5.4
O=C(O)/C=C/C(=O)NC1CC1 | -0.2 | -2.6 | -1.9 | -16.0
Cn1nnnc1SCC(=O)N(C1CCCCC1)C1CCS(=O)(=O)C1 (stereo unspecified) | 0.3 | -5.9 | -8.2 | 2.3
COc1ccc(OCC(=O)Nc2ccc3c(c2)nc(CCN2CCOCC2)n3C)cc1 | -0.9 | 23.2 | 52.1* | 3.6
Cc1ccc(C)c2c1sc(=NC(=O)CN1C(=O)CCC1=O)n2C | 2.0 | 1.5 | 90.5* | -13.8
COc1ccc(C)cc1NC(=O)C(Sc1nnc(Nc2cc(C)ccc2OC)s1)c1ccccc1 (stereo unspecified) | 8.5* | 0.9 | 23.7 | 18.6
CCOc1ccc(N2C(=O)CC(N(CCc3ccc(OC)cc3)C(=O)/C=C/C(=O)O)C2=O)cc1 (stereo unspecified) | -0.1 | -1.2 | 5.9 | -25.8
Cn1c(=O)[nH]c(=O)c2c1nc(NCCCO)n2CCOc1ccccc1 | -1.0 | -8.7 | -6.0 | 14.9
Cc1cc(C)cc(SCc2noc(C(=O)NCCCN3CCOCC3)c2C(=O)NCCCN2CCOCC2)c1 | / | / | / | -20.9
SMILES | RAM network inh | WT yeast gro inh | Lmaj promast | CHOP inh
CCCC(=O)Nc1ccc2nc(SCC(=O)Nc3ccc(N4CCOCC4)c(Cl)c3)sc2c1 | 2.5 | 13.5 | 98.9* | -8.1
CN(C)Cc1c(O)ccc2occ(C(=O)c3ccccc3)c12 | 4.0 | 19.6 | 9.4 | -20.0
COCCCN1C(=O)c2[nH]nc(-c3ccccc3O)c2C1c1ccc(Cl)cc1 (stereo unspecified) | 1.9 | -4.9 | 66.2* | 52.9
COc1ccc(NC(=O)C(CC(=O)O)C(C)c2ccccc2)cc1 (stereo unspecified) | -0.4 | -8.8 | 0.6 | 10.8
CC1CCN(CCCCOc2ccc(C(=O)c3ccccc3)cc2)CC1 | 0.4 | 1.7 | 99.1* | 13.0
O=C(Nc1ccccc1)C12CC3CC(C1)CC(n1cnc([N+](=O)[O-])n1)(C3)C2 | 0.0 | 4.3 | 71.7* | -10.7
O=C(N[C@@H](Cc1ccccc1)C(=O)O)c1c(F)c(F)c(F)c(F)c1F | -0.2 | 0.0 | -0.1 | 18.4
CC1CC(C)CN(C(=O)Cn2c(=O)n(CCCCC(=O)NCc3ccco3)c(=O)c3ccccc32)C1 (stereo unspecified) | 10.8* | -10.2 | -3.8 | 33.9
